These results are taken from PubChem BioAssay (Tox21).

Results filed as inconclusive are left out. The source holds several records for some structures; these can differ, active in one and inactive in another. The source made the active and inactive calls. Unless noted, the call rests on the fitted dose curve.

Assay [1] in a line: Nuclear factor erythroid 2-related factor 2/antioxidant responsive element (Nrf2/ARE) small molecule agonists: luciferase reporter gene qHTS assay in human keratinocytes (AID 1919969). Further: nearly all actives have a fitted effect of over 35% in size. For orientation: A reporter such as luciferase makes a cellular process visible.
Assay [2] deals with Gonadotropin-releasing hormone receptor (Homo sapiens) (UniProt P30968). The assay is described as follows: Human gonadotropin-releasing hormone receptor (GnRHR) small molecule agonists, calcium flux assay in GnRHR-HEK293 cells (AID 1920063). Further: nearly all actives have a fitted effect of over 35% in size. Summed up:
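Intracellular calcium rise is the read-out: engineered human GnRHR HEK293 cells, dye-loaded, are exposed to DMSO-dissolved compounds and fluorescence at Ex/Em 480/540 is tracked for 3 min.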
On the technique in general: A change in cytosolic calcium serves as a functional read-out for many receptors and channels.

Assay [3] deals with KiSS-1 receptor (Homo sapiens) (UniProt Q969F8). The assay is described as follows: Human kisspeptin (KISS1R) small molecule agonists, calcium flux assay in KISS1R-HEK293 cells (AID 1920064; active means well fitted activation curve with a large enough effect in the repeat runs). Summed up:
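Concentration-response testing used 15 concentrations in triplicate on human KISS1R-expressing HEK293 cells. Calcium-dependent fluorescence (Ex/Em 480/540) was followed kinetically for 3 min after compound transfer.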

Assay [4] is described as follows: G protein-coupled receptor (GPCR) small molecule agonists, calcium flux assay: HEK293 wild type cell line counter screen (AID 1920065). Summed up:
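Fluorescence intensity signals activation. After overnight (18 h) culture and a 1 h calcium dye load at 37 C, compounds are added by pin tool and the plate read at 480/540 nm for 3 min in 1 s steps.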

Assay [5] is described as follows: p53 small molecule agonists, cell-based qHTS assay with human liver microsomes (AID 1963577).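 Further: p53 response element beta-lactamase reporter cells with liver microsomes plus NADPH.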 In outline: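 Reporter activation was measured by LiveBLAzer fluorescence intensity in p53RE-bla cells, which had been exposed to compounds for 16 h at 37 C alongside 0.5 mg/mL human liver microsomes and 0.5 mg/mL NADPH (final concentrations).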
A general note: In qHTS, concentration-response curves come from the screen itself.

Assay [6] can be described thus: p53 small molecule agonists, cell-based qHTS assay with rat liver microsomes (AID 1963578). In outline:
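Compound in DMSO added to p53RE-bla cells 5 h post-plating; rat microsomes/NADPH 0.5 mg/mL final; 16 h, 37 C; LiveBLAzer 2 h RT.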

Assay [7] is described as follows: p53 small molecule agonists, cell-based qHTS assay with human liver microsomes: qHTS cell viability counter screen (AID 1963579). Further: nearly all actives have a fitted effect of over 45% in size. Summed up:
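HLM-supplemented (0.5 mg/mL final) and NADPH-supplemented (0.5 mg/mL final) p53RE-bla cultures, 4,000 cells per well, were dosed with compounds in DMSO for 16 h at 37 C; luminescent ATP detection (CellTiter-Glo, 30 min, room temperature) quantified surviving cells.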

Assay [8] is described as follows: p53 small molecule agonists, cell-based qHTS assay with rat liver microsomes: qHTS cell viability counter screen (AID 1963580). Further: nearly all actives have a fitted effect of over 45% in size. In outline: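 Rat liver microsome (0.5 mg/mL final) and NADPH (0.5 mg/mL final) co-incubation with compounds for 16 h at 37 C on HCT-116 p53RE-bla cells; cytotoxicity taken from intracellular ATP luminescence.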
The nature of assay [9]: p53 small molecule agonists, cell-based qHTS assay: qHTS cell viability counter screen (AID 1963581). Further: nearly all actives have a fitted effect of over 45% in size. Summed up:
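Luminescence from CellTiter-Glo, reflecting ATP content, serves as the cytotoxicity measure; it is taken after the 2 h reporter substrate step in HCT-116 p53RE-bla cells dosed for 16 h at 37 C.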

Assay [10] is described as follows: p53 small molecule agonists, cell-based qHTS assay (AID 1963582; active means well fitted activation curve with a large enough effect in the signal ratio in the repeat runs, not every such curve was filed as active; the % refers to the signal ratio). Summed up: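 After plating, p53RE-bla cells sat 5 h in the incubator; compounds or DMSO vehicle were pinned in; a 16 h incubation at 37 C followed; FRET substrate was added and, 2 h later at RT, fluorescence was measured.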
In assay [11] the target is 5-hydroxytryptamine receptor 2A (Homo sapiens) (UniProt P28223). The experiment in a line: 5-hydroxytryptamine receptor 2A (HTR2A) small molecule antagonists, cell-based qHTS assay (AID 1963586). Further: nearly all actives have a fitted effect of over 45% in size. Further: potency means the concentration at half of the fitted maximal effect. In outline:
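CHO cells stably expressing human HTR2A were plated for 18 h at 37 C, then loaded with calcium dye for 1 h. Compounds were preincubated 5 min at room temperature before DOI (4 nM solution) was added. Kinetic fluorescence was read for 3 min.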

Assay [12] has the same target. The assay is described as follows: 5-hydroxytryptamine receptor 2A (HTR2A) small molecule agonists, cell-based qHTS assay (AID 1963587). Further: nearly all actives have a fitted effect of over 30% in size. Further: potency means the concentration at half of the fitted maximal effect. In outline:
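Kinetic calcium-flux fluorescence (2 min, 1 sec intervals) after compound addition in agonist mode. HTR2A-CHO cells were cultured 18 h, then dye-loaded 1 h at 37 C.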

Assay [13] has as its target Muscarinic acetylcholine receptor M1 (Homo sapiens) (UniProt P11229). The assay is described as follows: Cholinergic receptor muscarinic 1 (CHRM1) small molecule antagonists, cell-based qHTS assay (AID 1963588). Further: nearly all actives have a fitted effect of over 40% in size. Further: potency means the concentration at half of the fitted maximal effect. Summed up: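 Compounds were tested at 15 concentrations in three independent runs. Dye-loaded CHRM1-CHO cells were exposed 5 min at room temperature before stimulation by acetylcholine added at 50nM. Intracellular calcium was read kinetically on FDSS for 3 min.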

The target is the same in assay [14]. The assay is described as follows: Cholinergic receptor muscarinic 1 (CHRM1) small molecule agonists, cell-based qHTS assay (AID 1963589). Further: nearly all actives have a fitted effect of over 35% in size. Summed up: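 Fluorescent calcium dye reports M1 activation in stably transfected CHO cells. Compounds, 15 concentrations, added after 1 h dye loading at 37 C; kinetic reading at 1 sec intervals.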
The target in assay [15] is Beta-2 adrenergic receptor (Homo sapiens) (UniProt P07550). The assay is described as follows: Adrenergic beta2 receptor (ADRB2) small molecule antagonists, cell-based qHTS assay (AID 1963592). Further: nearly all actives have a fitted effect of over 50% in size. Further: potency means the concentration at half of the fitted maximal effect. Summed up: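 Assay format: CHO-ADRB2 cells, 18-20hr seeding at 37C/5% CO2, then compound plus 1nM isoproterenol agonist mix for 0.5hr RT. Homogeneous time-resolved fluorescence cAMP detection after 1hr, expressed as 665/615 nm ratio.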
Sequence of Beta-2 adrenergic receptor (Homo sapiens) (P07550 whole entry, looked up): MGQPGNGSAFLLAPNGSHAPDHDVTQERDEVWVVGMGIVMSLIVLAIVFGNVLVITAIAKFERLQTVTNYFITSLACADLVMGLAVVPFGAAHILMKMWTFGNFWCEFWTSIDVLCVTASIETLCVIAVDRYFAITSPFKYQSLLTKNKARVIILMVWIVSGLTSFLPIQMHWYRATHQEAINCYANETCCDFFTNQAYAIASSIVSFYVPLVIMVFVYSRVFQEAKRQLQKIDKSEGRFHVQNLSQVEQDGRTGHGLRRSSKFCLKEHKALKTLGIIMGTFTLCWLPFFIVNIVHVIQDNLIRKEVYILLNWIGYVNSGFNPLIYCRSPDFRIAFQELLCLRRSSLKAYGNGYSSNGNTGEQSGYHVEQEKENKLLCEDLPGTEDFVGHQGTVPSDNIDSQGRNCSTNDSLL

In assay [16] the target is D(2) dopamine receptor (Homo sapiens) (UniProt P14416). The assay is described as follows: Dopamine D2 receptor (DRD2) small molecule agonists, cell-based qHTS assay (AID 1963594). Further: nearly all actives have a fitted effect of over 35% in size. In outline:
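cAMP accumulation in DRD2-HEK293 cells measured by HTRF after 1 h detection; compounds added 10 min before NKH477 (200nM […]) forskolin-analogue stimulation, 30 min at room temperature, with Ro20-1724 present at 0.1 mM final.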

For assay [17] the target is unchanged. The experiment in a line: Dopamine D2 receptor (DRD2) small molecule antagonists, cell-based qHTS assay (AID 1963595; active means well fitted inhibition curve with a large enough effect in the signal ratio in the repeat runs, with a control signal flat; the % refers to the signal ratio). In outline:
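In this cell-based antagonist screen, compounds act for 10 min at room temperature before a 30 min challenge with 12 nM quinpirole and 200 nM NKH477. cAMP is quantified by HTRF competition in DRD2-HEK293 cells containing 0.1 mM Ro20-1724.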

Assay [18] can be described thus: cAMP Responsive Elements (CRE) small molecule agonists, cell-based qHTS assay (AID 1963590). In outline:
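Compound exposure lasted 3 h at 37 C/5% CO2 in CRE-bla HEK 293T cells grown in assay medium with 10% dialyzed FBS and 25 mM HEPES. Reporter signal came from LiveBLAzer B/G FRET substrate, 2 h, room temperature.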

A short description of assay [19]: cAMP Responsive Elements (CRE) small molecule antagonists, cell-based qHTS assay (AID 1963591; active means well fitted inhibition curve with a large enough effect in the signal ratio in the repeat runs, not every such curve was filed as active; the % refers to the signal ratio). Summed up: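 Stimulation used NKH477 at a final 0.25 uM for 3 h in compound-treated CRE-bla HEK293T cells, seeded 18 h beforehand. Reporter activity was measured with LiveBLAzer B/G FRET substrate after 2 h at room temperature.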
Assay [20] concerns the target Beta-2 adrenergic receptor (Homo sapiens) (UniProt P07550). The experiment in a line: Adrenergic beta2 receptor (ADRB2) small molecule agonists, cell-based qHTS assay (AID 1963593).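 Further: CHO cells stably overexpressing human ADRB2.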 In outline: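 CHO cells stably over-expressing ADRB2 were plated overnight at 37C, then dosed with compounds plus a stimulation mix containing 100uM IBMX and 25uM Ro-20-1724 for 0.5hr at room temperature. cAMP was measured by HTRF competition, 1hr.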

Sequence of 5-hydroxytryptamine receptor 2A (Homo sapiens) (P28223 whole entry, looked up): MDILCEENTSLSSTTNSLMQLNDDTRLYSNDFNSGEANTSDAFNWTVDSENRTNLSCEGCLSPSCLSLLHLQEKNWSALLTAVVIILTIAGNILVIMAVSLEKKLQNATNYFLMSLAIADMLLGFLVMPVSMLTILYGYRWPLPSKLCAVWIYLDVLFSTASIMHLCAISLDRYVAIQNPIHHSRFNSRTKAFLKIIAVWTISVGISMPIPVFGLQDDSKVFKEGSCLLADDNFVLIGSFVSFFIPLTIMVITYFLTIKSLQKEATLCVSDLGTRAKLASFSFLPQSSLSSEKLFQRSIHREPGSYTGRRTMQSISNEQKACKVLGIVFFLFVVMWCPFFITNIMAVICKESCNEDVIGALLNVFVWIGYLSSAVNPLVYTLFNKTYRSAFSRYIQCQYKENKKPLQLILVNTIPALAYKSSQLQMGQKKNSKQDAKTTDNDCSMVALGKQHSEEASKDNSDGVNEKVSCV
Sequence of D(2) dopamine receptor (Homo sapiens) (P14416 whole entry, looked up): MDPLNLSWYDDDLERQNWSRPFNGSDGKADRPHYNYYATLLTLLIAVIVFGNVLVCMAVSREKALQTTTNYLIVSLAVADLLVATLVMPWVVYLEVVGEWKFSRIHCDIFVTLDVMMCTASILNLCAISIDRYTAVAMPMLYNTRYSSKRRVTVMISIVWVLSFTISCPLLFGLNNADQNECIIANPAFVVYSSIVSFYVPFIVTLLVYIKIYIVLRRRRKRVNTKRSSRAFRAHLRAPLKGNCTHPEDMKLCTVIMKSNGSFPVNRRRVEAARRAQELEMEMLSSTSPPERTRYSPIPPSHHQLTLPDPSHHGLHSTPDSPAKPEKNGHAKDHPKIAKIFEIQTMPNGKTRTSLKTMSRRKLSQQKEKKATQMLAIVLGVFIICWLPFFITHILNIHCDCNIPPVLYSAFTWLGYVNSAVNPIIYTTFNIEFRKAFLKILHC
Sequence of Muscarinic acetylcholine receptor M1 (Homo sapiens) (P11229 whole entry, looked up): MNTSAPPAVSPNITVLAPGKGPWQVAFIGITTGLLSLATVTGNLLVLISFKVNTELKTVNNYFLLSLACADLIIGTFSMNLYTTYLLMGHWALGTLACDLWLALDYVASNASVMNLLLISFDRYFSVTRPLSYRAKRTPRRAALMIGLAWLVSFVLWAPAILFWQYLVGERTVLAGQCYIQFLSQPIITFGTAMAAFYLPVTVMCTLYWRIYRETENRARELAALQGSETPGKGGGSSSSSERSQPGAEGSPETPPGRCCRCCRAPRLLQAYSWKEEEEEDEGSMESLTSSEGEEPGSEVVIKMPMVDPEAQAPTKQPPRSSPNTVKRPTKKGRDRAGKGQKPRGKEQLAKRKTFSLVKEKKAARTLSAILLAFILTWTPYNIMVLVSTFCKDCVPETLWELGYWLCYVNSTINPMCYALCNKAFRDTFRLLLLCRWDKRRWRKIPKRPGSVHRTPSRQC
Sequence of Gonadotropin-releasing hormone receptor (Homo sapiens) (P30968 whole entry, looked up): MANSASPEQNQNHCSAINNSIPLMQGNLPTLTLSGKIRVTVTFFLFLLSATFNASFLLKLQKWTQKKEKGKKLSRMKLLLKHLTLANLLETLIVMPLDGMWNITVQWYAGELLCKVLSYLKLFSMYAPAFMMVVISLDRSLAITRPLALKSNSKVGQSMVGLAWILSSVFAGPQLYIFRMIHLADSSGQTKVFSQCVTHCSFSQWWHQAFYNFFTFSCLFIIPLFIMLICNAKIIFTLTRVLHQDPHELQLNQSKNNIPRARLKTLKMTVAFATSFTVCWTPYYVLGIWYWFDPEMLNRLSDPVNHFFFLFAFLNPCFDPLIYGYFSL
Sequence of KiSS-1 receptor (Homo sapiens) (Q969F8 whole entry, looked up): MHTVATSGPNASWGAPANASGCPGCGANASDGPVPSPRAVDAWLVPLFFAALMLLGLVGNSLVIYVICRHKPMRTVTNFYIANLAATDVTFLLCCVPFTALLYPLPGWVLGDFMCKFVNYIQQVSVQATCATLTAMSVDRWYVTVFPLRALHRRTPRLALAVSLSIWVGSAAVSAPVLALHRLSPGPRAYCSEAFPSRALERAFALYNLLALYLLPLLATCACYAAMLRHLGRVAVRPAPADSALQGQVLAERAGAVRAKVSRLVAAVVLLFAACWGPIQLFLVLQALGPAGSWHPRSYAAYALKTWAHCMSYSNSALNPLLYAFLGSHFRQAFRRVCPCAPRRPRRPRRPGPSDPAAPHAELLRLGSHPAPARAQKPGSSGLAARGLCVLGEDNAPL

As to `CCOC(=O)C(O)(c1ccc(Cl)cc1)c1ccc(Cl)cc1`, the Potency entry in [1], in assay [2], in assay [3], in assay [4], in assay [5] and in [6] was “inactive” each time. For the same molecule, the Potency result in [7], in [8], in assay [9], in assay [10], in assay [14] and in assay [16] was “inactive” each time. Also, in assay [17], the Potency result was “inactive”. Further, the Potency was 33.8 µM (active) and inactive in assay [11]; 6.99 µM (active) and inactive in assay [12]; 8.48 µM (active) in assay [13]; 69.3 µM (active) and inactive in assay [15].

In the case of `CN1CC[C@]23c4c5ccc(O)c4O[C@H]2[C@@H](O)CC[C@H]3[C@H]1C5`, the Potency result in [1], in assay [2], in [3], in assay [4], in assay [5] and in [6] was “inactive” each time. Further, the Potency entry in assay [7], in assay [8], in assay [10], in assay [11], in assay [12] and in [13] was “inactive” each time. Also, the Potency result in assay [18], in [19], in [15], in assay [20], in [16] and in [17] was “inactive” throughout.

For the molecule `CN=C=O`, the Potency entry in assay [1], in assay [2], in assay [3], in assay [4], in assay [6] and in assay [7] was “inactive” each time. For the same molecule, the Potency entry in assay [8], in assay [9], in assay [10], in assay [11], in [12] and in assay [13] was “inactive” in each case. Moreover, the Potency entry in assay [14], in assay [18], in assay [19], in assay [15], in assay [16] and in assay [17] was “inactive” each time.

As for `CCCCOCC1CO1` (centres undefined), the Potency result in assay [1], in [2], in assay [3], in assay [4], in assay [5] and in assay [7] was “inactive” throughout. The Potency result in [8], in [9], in [10], in [12], in assay [13] and in assay [14] was “inactive” each time. For the same molecule, the Potency result in assay [18], in [19], in assay [15], in assay [20], in [16] and in assay [17] was “inactive” in each case.

On to `O=[N+]([O-])c1ccccc1`, for which the Potency result in assay [1], in assay [2], in assay [3], in [4], in assay [5] and in assay [6] was “inactive” each time. Further, the Potency entry in [7], in assay [8], in assay [9], in assay [10], in assay [11] and in assay [13] was “inactive” each time. Moreover, the Potency entry in assay [14], in assay [18], in assay [19], in [15], in assay [20] and in assay [16] was “inactive” in each case. The Potency result in assay [17] is “inactive”.

Consider `Oc1cc(Cl)ccc1Cl`, for which the Potency result in [1], in assay [2], in assay [3], in [4], in assay [5] and in [6] was “inactive” each time. In addition, the Potency result in [7], in assay [8], in assay [9], in assay [10], in assay [11] and in assay [12] was “inactive” each time. The Potency entry in [13], in assay [14], in assay [18], in assay [19], in assay [15] and in assay [20] was “inactive” throughout. Besides, in assay [17], the Potency entry was “inactive”.
